Compound activity (PubChem)
TWEAK Fn14 block: inhibitors of TWEAK-Fn14 interaction signaling; TWEAK-stimulated Fn14 reporter cells, luciferase luminescence, 8 h; inhibition, % at 10 µM; hit rate 2% among 360,000; in the data active = inhibition above about 50%
Peg3 promoter: Peg3 promoter activity inhibition; HeLa PEG-Prom luciferase reporter, luminescence, overnight; inhibition, % at 20 µM; AID 588405; hit rate 1.7% among 360,000;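 active = inhibition of at least 50% at 20 µM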
KKLEB cytotox: reduces viability of KKLEB cystic fibrosis airway cells; KKLEB CF airway cells viability, ATPlite luminescence, overnight; hits give low values; cells stimulated with P. aeruginosa culture filtrate; activity change (cytotoxicity), % at 5 µM; hit rate 0.36% among 360,000; AID 602141;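 active = corrected activity change at or below -50% at 5 µM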
TROY NFkB inh: blocks TROY-dependent signaling in reporter cells. inhibition, % at 10 µM. hit rate 0.98% among 360,000. Q293 LMP1-TROYcd NF-kB luciferase reporter, 4 h. AID 1347056;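 active = compounds whose plate-normalised and pattern-corrected inhibition of the luciferase reporter signal at the single screening dose is 50% or more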
HIF-2a block: inhibitors of HIF-2a | 786-0 RCC cells HIF-2a reporter, luciferase luminescence, overnight | inhibition, % at 18.8 µM | hit rate 0.72% among 360,000;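 active = inhibition of the luminescence signal of 40% or more relative to plate controls, in a single-dose primary screen at 18.75 µM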
CF NFkB block: blocks PAF-induced NF-kB reporter in cystic fibrosis cells | KKLEB NF-kB-GFP reporter, GFP fluorescence overnight | inhibition, % at 5 µM | hit rate 0.86% among 360,000;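 active = at least 50% inhibition at 5 µM, scaled per plate between neutral and stimulator controls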;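 note: PAF is a Pseudomonas aeruginosa culture filtrate used as stimulus; plate controls were PAF-stimulated DMSO wells for no effect and unstimulated DMSO wells for full effect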
* = called active by the depositor; nt = not tested or not shown. The list is not random: actives were taken first. Their share in the collection is about 4%.

SMILES	TWEAK Fn14 block	Peg3 promoter	KKLEB cytotox	TROY NFkB inh	HIF-2a block	CF NFkB block
CC1CCCC(NC(=O)COC(=O)c2c[nH]c(=O)[nH]c2=O)C1C (configuration not stated)	55*	3	8	nt	13	2
COc1ccc(-c2csc(NC(=O)c3ccccc3F)n2)cc1	7	-160	-3	-9	-223	-5
O=C(Cc1ccccc1)N/N=C/c1cc(Br)cs1	-29	-90	-2	-35	-144	15
Cc1cccc(-c2nnn3c2nc(NCCc2ccc(S(N)(=O)=O)cc2)c2ccccc23)c1	-65	4	-52*	-43	-6	36
O=C(O)CCc1ccc(-c2cccs2)n1NC(=O)c1ccco1	105*	15	5	5	7	-3
O=C1N=c2ccccc2=C1c1sc(=S)n(NC(=O)c2ccccc2)c1O	10	8	-12	12	10	16
CCOC(=O)C1(CCOC)CCN(Cc2ccccc2-c2ccco2)CC1	-4	5	10	10	0	-9
NC(=S)n1[nH]c(-c2ccc([N+](=O)[O-])cc2)c(N=Nc2ccc(Cl)cc2)c1=O	54*	21	-24	53*	-44	-18
COc1cc(OC)c(OC)cc1/C=C1\CC(C)C/C(=C\c2cc(OC)c(OC)cc2OC)C1=O (configuration not stated)	64*	58*	9	37	29	22
COCC(C)NC(=O)CCSc1nc(-c2ccc(OC)cc2)cc(C(F)(F)F)n1 (configuration not stated)	-18	25	5	-20	11	-2
COCCn1c(=O)[nH]c2cc(C(=O)Nc3nnc(C)s3)ccc21	-1	-22	12	10	-75	2
O=C(COC(=O)c1ccccc1C(=O)OCC(=O)NCCc1c[nH]c2ccccc12)NCCc1c[nH]c2ccccc12	17	-20	-8	-2	-57	17
CCc1ccc([C@@H]2C[C@H]3[C@@H](CN2S(=O)(=O)c2ccc(C)cc2)C(=O)C[C@@H](c2ccc(Cl)cc2)N3S(=O)(=O)c2ccccc2C)cc1	-14	6	10	-1	10	-7
O=C(C=Cc1ccccn1)c1ccccc1O	48	98*	-5	-10	-9	25
CCN1CCN(c2cc(SC(C)C)nc(-c3ccc(OC)cc3)n2)CC1	-9	53*	-5	-6	8	1
CN(C(=O)c1cnc(N2CCN(c3ncccn3)CC2)c2ccccc12)c1ccc(Cl)cc1	49	62*	-1	41	18	14
COc1cc(NCCCCCCCN)c2ncccc2c1	97*	1	-14	-7	4	11
COc1ccccc1NC(=O)CC(NCc1ccccc1)C(=O)O (configuration not stated)	-10	6	3	23	10	7
NC(=O)c1cc(S(=O)(=O)N2CCOCC2)ccc1N1CCCC1	0	15	-1	16	5	0
COc1ccc(-c2nn(-c3ccccc3)cc2/C=N/O)cc1OC	11	45	-17	-10	7	42
CCOc1cc(/C=C(\CC(=O)O)c2nc3ccccc3s2)ccc1OC	62*	8	-9	37	8	32
C=CC[N@@+]12CC[C@]34c5ccccc5N5/C=C6\C7N(/C=C(\C53)[C@@H](C[C@@H]41)/C(=C/CO)C2)c1ccccc1[C@@]71CC[N@@+]2(CC=C)C/C(=C\CO)[C@@H]6C[C@@H]12 (some centres not stated)	-2	-20	5	-4	5	5
COCc1nnc(NC(=O)c2ccc(Cl)cc2[N+](=O)[O-])s1	0	-27	-5	-18	-14	2
CC(C)CNS(=O)(=O)c1ccc(CCC(=O)NC2CCCCC2)cc1	3	13	-18	-3	13	-1
O=C(CN1CCCCC1)NNC(=O)c1ccc([N+](=O)[O-])cc1	-5	-8	0	9	8	-6
SMILES	TWEAK Fn14 block	Peg3 promoter	KKLEB cytotox	TROY NFkB inh	HIF-2a block	CF NFkB block
O=C1C2CCCCN2C(=O)N1CCCCN1CCN(c2cccc(Cl)c2)CC1 (configuration not stated)	11	9	11	0	11	3
CCC(C)c1ccc2oc(-c3ccc(NC(=O)Cn4cnc5c(=O)n(C)c(=O)n(C)c54)cc3)nc2c1 (configuration not stated)	34	-192	0	64*	-149	1
O=C(COC(=O)c1ccccc1)NCCCCc1ccccc1	15	-4	2	-32	2	17
CCCC(=O)Nc1ccc(C(=O)n2nnc3ccccc32)cc1	7	4	-3	-3	8	0
O=C(CCc1nc(-c2ccccc2F)no1)Nc1ccc(Oc2ccccc2)cc1	52*	16	-7	44	6	11
CCN1CC2=C(OC(N)=C(C#N)C2c2cccs2)/C(=C\c2cccs2)C1 (configuration not stated)	24	19	-2	-1	4	12
Cc1ccc(/C=C/C(=O)NCCc2ccccc2)o1	67*	-190	3	1	-209	-13
COc1ccc2c(c1)C(=O)N(c1ccccc1OC)C(=O)C2(C)C	-9	11	-8	-3	13	7
COC(=O)Cn1c(O)c(N=NC(=O)CNC(=O)c2ccncc2)c2ccccc21	-5	-5	2	-3	11	4
CC(Nc1nc(-c2ccccc2)nc2ccccc12)c1ccccc1 (configuration not stated)	5	11	-9	4	-16	12
COc1ccc(NC(=O)Cn2c(-c3ccccc3)cc(C(C)=O)c2C)c(OC)c1	7	16	-4	9	11	-4
Cc1cccc[n+]1CCCCCCCCCC[n+]1ccccc1C	-12	-4	0	3	8	6
Cc1ccccc1Oc1cc(NC(=O)CCCn2nc(C)c([N+](=O)[O-])c2C)cc([N+](=O)[O-])c1	63*	34	-12	43	8	8
CCn1cnc2sc(C(=O)Nc3ccc4c(c3)OCO4)c(C)c2c1=O	57*	-320	2	nt	-224	-13
CC1Cc2cc(-c3csc(NC(=O)Cc4ccccc4)n3)ccc2N1S(C)(=O)=O (configuration not stated)	92*	16	21	60*	-26	-39
Cc1ccc(-c2nc(N)sc2C)cc1	-5	-65	10	88*	-93	-11
COc1cc(/C=N/n2cnnc2)ccc1OC(=O)c1ccncc1	0	16	-10	63*	28	34
CCOC(=O)CSC1=NN2CCS(=O)(=O)N=C2S1	2	3	2	-9	3	5
CC(CN1CCOCC1)OC(=O)c1ccc(Br)cc1 (configuration not stated)	13	1	1	5	14	-10
CCn1c(SCC(=O)N2CCCc3ccccc32)nc2c1c(=O)n(C)c(=O)n2C	8	31	1	12	13	8
Cc1ccc(C(=O)Nc2nc(C(N)Cc3ccc(C(F)(F)F)cc3)cs2)cc1 (configuration not stated)	-18	96*	-8	14	9	12
O=[N+]([O-])c1ccc(S(=O)(=O)N2CCN(c3ccccn3)CC2)cc1	7	4	2	-12	11	-27
CC(C)n1cc(/C=N/Nc2ccc(C(=O)O)cc2)c2ccccc21	81*	-56	-4	62*	-12	17
COCCCn1c(SCC(=O)Nc2ccc3c(c2)OCCO3)nnc1-c1ccoc1C	64*	-22	7	16	19	0
